Hit rate of the full screen: of about 310,000 compounds, about 14,000 (4.5%) showed an effect of 50% or more. The effect is printed as a negative number. The sample holds strong results, similar compounds and a random draw of the others, so the mix is not that of the screen.
What follows are molecules tested against human ether-à-go-go-related gene (hERG) potassium channel (human, UniProt Q12809) (assay: primary screen, population patch clamp on CHO cells stably expressing hERG; higher = less effect of the substance).
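Further: peak tail current of the secondary pulse compared with the same well before compound.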

Chain of human ether-à-go-go-related gene (hERG) potassium channel (Q12809 whole entry, looked up): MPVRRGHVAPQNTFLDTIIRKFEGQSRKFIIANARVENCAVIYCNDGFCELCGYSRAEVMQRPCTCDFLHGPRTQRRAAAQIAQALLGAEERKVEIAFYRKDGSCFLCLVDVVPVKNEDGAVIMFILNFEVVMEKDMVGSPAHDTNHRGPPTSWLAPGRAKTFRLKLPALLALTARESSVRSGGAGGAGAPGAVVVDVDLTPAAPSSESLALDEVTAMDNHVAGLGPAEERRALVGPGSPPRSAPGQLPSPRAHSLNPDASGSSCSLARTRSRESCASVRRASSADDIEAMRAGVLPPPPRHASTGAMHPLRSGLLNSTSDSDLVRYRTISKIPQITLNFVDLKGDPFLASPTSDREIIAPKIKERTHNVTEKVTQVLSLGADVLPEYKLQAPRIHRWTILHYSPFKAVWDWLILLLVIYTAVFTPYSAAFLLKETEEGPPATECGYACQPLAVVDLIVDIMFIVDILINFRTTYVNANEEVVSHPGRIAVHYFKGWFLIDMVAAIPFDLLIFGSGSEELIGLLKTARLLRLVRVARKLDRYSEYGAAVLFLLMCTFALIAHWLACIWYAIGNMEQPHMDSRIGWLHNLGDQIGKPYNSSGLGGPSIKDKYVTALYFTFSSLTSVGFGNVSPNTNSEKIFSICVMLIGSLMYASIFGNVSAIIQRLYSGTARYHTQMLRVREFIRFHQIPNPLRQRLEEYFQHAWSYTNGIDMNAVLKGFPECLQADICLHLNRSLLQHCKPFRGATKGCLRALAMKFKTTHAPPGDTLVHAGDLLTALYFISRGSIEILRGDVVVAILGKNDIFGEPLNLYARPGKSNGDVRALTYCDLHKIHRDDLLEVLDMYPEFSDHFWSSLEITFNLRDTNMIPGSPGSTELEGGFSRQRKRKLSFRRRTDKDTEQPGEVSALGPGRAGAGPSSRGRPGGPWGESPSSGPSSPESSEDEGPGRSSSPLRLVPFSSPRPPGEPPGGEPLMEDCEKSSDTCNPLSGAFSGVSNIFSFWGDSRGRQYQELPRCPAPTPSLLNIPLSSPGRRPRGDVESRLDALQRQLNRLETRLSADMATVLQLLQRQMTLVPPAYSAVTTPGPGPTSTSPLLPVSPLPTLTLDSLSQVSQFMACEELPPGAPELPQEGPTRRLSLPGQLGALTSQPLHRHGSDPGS

Structure (SMILES)	hERG current change (%, negative = inhibition) at 10uM [%]
CSc1ncccc1C(=O)OCC(=O)c1cccs1	19.4
CCc1ccc(/C=C2\SC(=S)N(CCCC(=O)Nc3nccs3)C2=O)cc1	8.83
CN(C)c1ccc2c3c(ccc(N(C)C)c13)C(=O)OC2	-59.1
CCN(CC(=O)NCc1ccc(Cl)cc1)C(=O)CCc1ccccc1	-58.7
N#C/C(=C/c1ccccc1[N+](=O)[O-])c1nc(C2CC2)cs1	-12.3
CC1CCC2C(=O)N(c3ccc(NC4CCCCC4)c([N+](=O)[O-])c3)C(=O)C2C1 (stereo not shown)	1.71
O=C(CCN1CCCCC1)N=Nc1c(O)[nH]c2ccccc12	11.3
NS(=O)(=O)c1ccc(NC(=O)CN2CCCC2)cc1	3.7
COc1ccccc1C(=O)NC(CCSC)C(=O)NNC(=O)C(C)Oc1ccccc1F (stereo not shown)	0.592
CCCCN(C(=O)c1ccc(S(=O)(=O)N2CCC(C)CC2)cc1)C1CCS(=O)(=O)C1 (stereo not shown)	-53.2
Cc1ccc(C(=O)NCCN2CCOCC2)cc1Cl	-17.7
O=C(C1CCN(S(=O)(=O)c2ccc(Br)s2)CC1)N1CCc2ccccc21	-46.8
CC1(C)CC(N2CCCCC2)=CC(=[N+]2CCCCC2)C1.[I-]	8.09
COc1ccc(/C=C/C(=O)N2CCCc3ccccc32)cc1	-16.8
CCSc1nc2c(c(=O)[nH]c(=O)n2C)n1C/C=C(/C)Cl	-17.2
C[C@H]1CN=C(Nc2ccccc2)N1CC1CCCCCC1	-24.5
O=C(Nc1ccc(OC(F)(F)F)cc1)c1ccc(S(=O)(=O)N2CCOCC2)o1	-53.7
COc1cccc2cc(/C(=N/O)c3ccc(Br)cc3)oc12	5.41
Cc1ccc(NCc2nnc(SCC(=O)Nc3ccccc3)n2CC2CCCO2)c(C)c1 (stereo not shown)	-0.0882
COc1ccc(OC)c(Nc2cc(C)c3ccccc3n2)c1	2
O=C(CN1C2CCCC1CC(NC(=O)C1CCCCC1)C2)Nc1ccccc1 (stereo not shown)	-27

Structure (SMILES)	hERG current change (%, negative = inhibition) at 10uM [%]
CCOc1ccccc1-c1nnc(SCC(=O)NC2(C#N)CCCC2)o1	-19.2
NC(=O)COC(=O)CC(c1ccccc1)c1ccccc1	4.16
CCCCn1c(N)c(N(CCC(C)C)C(=O)c2ccc([N+](=O)[O-])s2)c(=O)[nH]c1=O	-51.1
COc1ccc(Nc2nc(Nc3ccc(OC)cc3OC)nc(N3CCN(C)CC3)n2)c(OC)c1	-22.6
N#CC(Cc1ccc(OC(F)F)cc1)c1nc2ccccc2[nH]1 (stereo not shown)	-70.1
CCn1c(SCC(N)=O)nc2sc3c(c2c1=O)CCCC3	1.24
CC(C)Oc1cccc(C(=O)C2CCCN(C(=O)c3ccc4c(c3)OCO4)C2)c1 (stereo not shown)	-26.9
C[C@@H](NC(=O)[C@@H]1Cc2ccccc2CN1)C(=O)Nc1ccc2c(c1)OCCO2	3.19
CCN(CC)Cc1c(C(=O)N/N=C/c2cccnc2)nnn1-c1nonc1N	-10.9
CN1CCN(c2ccc(S(=O)(=O)N3CCOCC3)cc2NC(=O)COc2ccc(F)cc2Cl)CC1	-61.5
COC(CN1CCc2c(C)nc3c(C#N)cnn3c21)OC	5.84
CCOC(=O)c1ccc2c(c1)n(CCO)c(C)[n+]2CC.[I-]	10.6
Cc1ccc(Cc2c(C)c(C#N)c3[nH]c4ccccc4n3c2=O)cc1	11.4
CC(C)(C)c1nc2scc(-c3ccc(Br)cc3)c2c(=O)o1	7.26
O=S(=O)(NCC1CCCO1)c1ccc(NS(=O)(=O)c2ccc(F)cc2)cc1 (stereo not shown)	14.6
COc1ccc(C(=O)N/C(=C\c2cn(S(=O)(=O)N(C)C)c3ccccc23)C(=O)NCCCn2ccnc2)cc1	1.07
CC1CN(c2ccc(Cl)cc2[N+](=O)[O-])CCN1S(C)(=O)=O (stereo not shown)	-41.2
COc1cccc(C(=O)Nc2ccc(-n3nncc3C(C)(C)C)cc2)c1	-60.5
C[C@H]1CN=C(Nc2ccccc2)N1CCCC1CCCCC1	-62.2
N#Cc1ccccc1OCc1cccc(S(=O)(=O)N2CCOCC2)c1	-38.9
CC(Cc1ccccc1)NC(=O)Cc1ccc([N+](=O)[O-])cc1 (stereo not shown)	-17.8

Structure (SMILES)	hERG current change (%, negative = inhibition) at 10uM [%]
COc1ccccc1CNC(=O)C1CCN(C(=O)NC2CCCCC2)CC1	10.6
COCCN(CC1CCCN(C2Cc3ccccc3C2)C1)C(=O)CSC (stereo not shown)	-10.7
COc1cc(OC)nc(NC(=S)NC(=O)c2ccccc2)n1	23.1
C[C@@H]1CC[C@]2(O[C@H](CCO)C[C@@H](O)[C@@H]2O)O1	0.536
O=C(Cc1ccccc1)Nc1ccccc1N1CCCC1	9.76
COc1ccc(/C=C(\NC(=O)c2ccc(C)cc2)C(=O)NCCCn2ccnc2)cc1	-86.4
CCOCCCNC(=O)CCNS(=O)(=O)c1ccc(C)cc1	3.47
CCc1nn(C(C)C(=O)NCCN2CCN(c3cccc(C)c3C)CC2)c(=O)c2cc3occc3n12 (stereo not shown)	-65.3
O=C(CCNS(=O)(=O)c1ccccc1C(F)(F)F)NCC(c1ccco1)N1CCCCC1 (stereo not shown)	0.519
CCCC(NC(=O)COc1cc2c(c3oc(=O)cc(C)c13)CCC(C)(C)O2)C(=O)O (stereo not shown)	18.4
COc1cc2[nH]c(=O)c(C(=O)NCCCN3CCOCC3)c(O)c2cc1OC.Cl	9.48
COc1ccc(CNC(=O)CSc2nnc(C)c(=O)[nH]2)cc1	18.2
COCCNC(=S)N/N=C(\C)c1cccc([N+](=O)[O-])c1	-70.4
Cc1ccc(Nc2nc(NCCCN3CCOCC3)nc(N)c2[N+](=O)[O-])cc1	-66.1
O=[N+]([O-])c1ccc(-c2ccc(S(=O)(=O)N3CCOCC3)cc2)cc1	-29.8
CC(=O)N1CCc2cc(S(=O)(=O)CCC(=O)Nc3ccccc3F)ccc21	13.3
Cc1cccc(-n2ncc3c(NCCCn4ccnc4)ncnc32)c1	-16.5
O=C(CCN1CCN(c2ccccc2)CC1)N/N=C/c1ccccc1O	-16
CC(C)C[C@H](NC(=O)C1CC(=O)N(c2ccc(F)cc2)C1)C(=O)N1CCCCC1 (stereo partly shown)	-0.716
COc1ccc(N2CC(C(=O)Nc3nc4ccc(OC)cc4s3)CC2=O)cc1 (stereo not shown)	-58.8
CCOC(=O)c1c(C)[nH]c(C)c1C(=O)C(Cc1ccccc1)N(C)C.Cl (stereo not shown)	4.71

Structure (SMILES)	hERG current change (%, negative = inhibition) at 10uM [%]
Cc1ccc(S(=O)(=O)NCCC(=O)N2CCN(C/C=C/c3ccccc3)CC2)cc1	-49.5
CCOC(=O)N1CCN(C(=O)c2cn(CC)c3ccc(S(=O)(=O)N(C)C4CCCCC4)cc3c2=O)CC1	-17.3
O=Cc1ccc2noc(-c3ccc(Cl)cc3)c2c1	-1.22
CCCCC(=O)NC(=S)Nc1nnn(CCC)n1	9.55
C=CCc1ccc(OCCCCNC(C)CC)c(OC)c1.O=C(O)C(=O)O (stereo not shown)	-39.3
Cc1cccc(CSc2nc3c(cc2C#N)CN(C)CC3)c1	-71.2
O=c1[nH]c(=O)n(CCC2=CCCCC2)c(O)c1C=NC1CCN(Cc2ccccc2)CC1	-58.6
Cc1cc(C)c(CN2CCN(Cc3ccc(C)o3)C(CCO)C2)c(-n2cccn2)c1 (stereo not shown)	-76.4
COc1ccc(-n2cnc3cc(C(=O)N4CCOCC4)ccc32)cc1	-15.6
Cn1cc(CN2CCCC(C(=O)c3nccn3C)C2)c(-c2cccc(Cl)c2)n1 (stereo not shown)	-31.1
CCOc1ccc(Nc2nc(N)nc(CSC(=S)N3CCOCC3)n2)cc1	-2
Cc1ccc(-n2cc(CN(C)Cc3nccn3C)c(-c3cccc(C)c3)n2)cc1	-16.1
CCO[C@H]1OC(C(=O)N2CCOCC2)=C[C@@H](C2CC2)[C@@H]1CCCO	19.9
CN(C)CC/C=C1\c2cc(Cl)ccc2Sc2cc(F)c(F)cc21.Cl	1.25
CC(=O)NC(CC(=O)O)c1ccc(F)cc1 (stereo not shown)	0.22
Cc1ccc(-c2nc(CS(=O)CC(=O)N3CCN(c4ncccn4)CC3)c(C)o2)cc1 (stereo not shown)	-54.1
N/C(=N\OC(=O)c1ccccc1[N+](=O)[O-])c1cccnc1	-2.9
COc1cc(NC(=O)COC(=O)c2ccccc2SCC(=O)N2CCCC2)cc(OC)c1	-25.7
Cc1cccc(NC(=O)NCCN2CCCCC2)c1	-25
